SKKanGAS inh: blocks kanamycin growth of S. pyogenes SKKanGAS strain. inhibition, % at 7.5 µM. 300,000 compounds, 1.3% hits. BacTiter-Glo, 6 h. AID 1662;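 active = mean replicate score, as percent of positive control median, at least 50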;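 note: strain carries kanamycin resistance gene driven by streptokinase promoter and grows in 40 µg/ml kanamycin; loss of luminescence reflects streptokinase promoter inhibition or plain growth inhibition; 0% = median of DMSO wells and 100% = positive control at its reference dose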
tim23-1 inh: growth inhibitors of tim23-1 mutant yeast. S. cerevisiae tim23-1 growth, BacTiter-Glo luminescence, 24 h. inhibition, % at 20 µM. 330,000 compounds, 1.3% hits. AID 463212;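 active = growth inhibition of the mutant yeast at or above 50%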;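 note: temperature-sensitive mutant grown at 25 °C; plate controls were DMSO-treated mutant yeast for no effect and medium wells lacking yeast for full effect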
NALP3 yeast inh: NALP3 inhibition in yeast; Yeast reconstituted NLRP3/ASC/caspase-1, beta-gal luminescence, 24 h; inhibition, % at 10 µM; 330,000 compounds, 0.39% hits; AID 2825;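 active = inhibition of 50% or more; inactive = inhibition below 50%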;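 note: plate controls were induced DMSO wells for no effect and uninduced yeast grown without galactose for full effect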
tim10-1 inh: tim10-1 yeast growth inhibition; S. cerevisiae tim10-1 ts strain growth, BacTiter-Glo, 24 h; 330,000 compounds, 2.2% hits; inhibition, % at 20 µM;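 active = inhibition of at least 40%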;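 note: mutant grown at 25 °C; 0% = DMSO wells with yeast and 100% = wells holding no yeast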
TIM10 inh: growth inhibitors of TIM10 yeast strain. S. cerevisiae TIM10 strain growth, BacTiter-Glo luminescence, 24 h. inhibition, % at 10 µM. 330,000 compounds, 1.4% hits. AID 463195;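 active = inhibition of 40% or more at the single tested concentration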;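 note: wild-type TIM10 isogenic control strain grown at permissive 25 °C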
PfHsp90 yeast 2: growth inhibition of yeast expressing Plasmodium Hsp90 | inhibition, % at 9.4 µM | S. cerevisiae expressing PfHsp90, BacTiter-Glo ATP, 48 h; yeast lacking PDR1 and PDR3 efflux regulators | 310,000 compounds, 0.32% hits;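 active = every replicate shows inhibition above about 80%, whatever the replicate mean, limit read from the data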;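 note: 0% = DMSO neutral controls and 100% = 20 µM radicicol positive controls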
tim10-1 confirm: tim10-1 yeast growth inhibition, confirmed; shares compounds with tim10-1 inh; S. cerevisiae tim10-1 ts strain growth, BacTiter-Glo, 24 h; inhibition, % at 20 µM; 7,400 compounds, 56% hits;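 active = inhibition of yeast growth at or above a set limit in either of two repeat tests at 20 µM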;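 note: tim10-1 mutant grown at permissive 25 °C to find synthetic lethal compounds; 0% = DMSO yeast wells and 100% = medium wells without yeast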
Numbers without * were called inactive; nt = no result given. Rows were chosen to be rich in hits. Some 4.6% of all compounds tested hit in one or more screens of this group.

SMILES	SKKanGAS inh	tim23-1 inh	NALP3 yeast inh	tim10-1 inh	TIM10 inh	PfHsp90 yeast 2	tim10-1 confirm
CCN1CCN(C(=O)c2cc(-c3ccc(Cl)s3)nc3ccccc23)CC1	2.3	29.3	21.4	38.7	15.5	-10.8	nt
O=[N+]([O-])c1ccc(C(=S)N2CCN(c3ccc(F)cc3)CC2)cc1	-13.1	34.8	-8.4	42.9*	20.9	-2.2	25.7
Cc1ccccc1/C=C/C(=O)c1ccc([N+](=O)[O-])o1	62.4*	-6.7	41.6	67.2*	-8.1	nt	71.2*
COc1ccc(/C=N/NC(=O)CCCOc2ccc(Cl)cc2Cl)cc1	-14.0	12.3	21.9	47.2*	23.7	-16.1	20.1
Oc1ccc(/C=N/NC(=S)N/N=C/c2ccc(O)cc2)cc1	5.2	43.5	6.7	41.3*	30.0	-35.5	30.6
CCC(CO)Nc1nc2ccc(Cl)cc2c2ccccc12 (centres undefined)	6.6	28.6	20.7	52.8*	32.1	33.9	39.4*
CCOC(=O)c1c(-c2ccc(C)o2)csc1NC(=O)COC(=O)c1cccs1	6.4	41.8	19.7	41.8*	21.0	-21.9	30.0
COC(=O)c1cn(C(=O)c2ccc(OC)cc2)c2ccccc12	-0.9	42.5	25.2	42.1*	12.3	-8.5	17.6
CSc1nc(N(C)C)nc(N2CC(=O)N(CCNS(=O)(=O)c3ccc(C)cc3)C2=N)n1	0.0	8.4	4.9	18.5	9.9	-13.8	nt
Cc1nnc(Sc2nc3ccccc3o2)c2ccccc12	5.1	31.4	40.0	38.9	29.8	29.3	nt
COc1ccccc1NC(CC(=O)c1ccccc1)C(=O)OCC(=O)c1ccc(F)cc1 (centres undefined)	-10.5	33.2	-41.2	45.3*	33.7	-0.2	39.5*
COc1cc(/C=N/N=C2/C(=O)Nc3ccccc32)cc(OC)c1O	0.2	42.6	-9.2	43.7*	36.3	-2.1	51.5*
COC(=O)C1=C(CCc2ccccc2)NC(=O)NC1c1ccc([N+](=O)[O-])cc1 (centres undefined)	2.5	12.4	7.1	8.7	9.5	11.9	nt
CC(=O)Nc1ccc(S(=O)(=O)Nc2ccccc2C(=O)N2CCCC2)cc1	-5.9	9.4	1.6	16.5	-4.9	-40.3	nt
Cc1ccc(-c2csc3ncnc(N4CCN(c5ccccc5O)CC4)c23)cc1	36.4	43.9	10.6	44.2*	-7.4	-19.0	5.4
COC(=O)/C=C/c1ccc2c(c1)S(=O)(=O)N(Cc1ccc(OC)cc1)[C@H]2CC(=O)OC	2.6	10.5	29.1	12.2	14.0	3.7	nt
COCCN(CCOC)S(=O)(=O)c1ccc(NC(=O)c2cnccn2)cc1	-1.4	10.6	13.2	6.0	6.0	-10.5	nt
S=C(Nc1ccccc1)Nc1nccs1	35.5	31.7	44.5	42.5*	18.5	0.5	17.8
CCCCCC(=O)Nc1ccc(Cl)cn1	5.1	7.1	8.3	-8.1	-8.1	-2.8	nt
CC(C)(C)NC(=S)N/N=C\c1ccc(-c2ccc([N+](=O)[O-])cc2)o1	3.5	44.8	9.3	40.4*	32.5	nt	32.8*
O=C(CCC(=O)Nc1ccc(F)cc1)N/N=C/c1cc([N+](=O)[O-])ccc1O	-0.8	-34.4	-1.3	6.0	3.1	29.5	nt
O=C(Oc1ccc(C(=S)N2CCCCC2)cc1)c1ccccc1F	-2.1	38.1	3.3	55.5*	24.4	-8.8	28.2
CCc1cccc(C)c1NC(=S)NCCc1c(C)[nH]c2ccc(C)cc12	10.0	33.4	14.7	41.2*	14.8	-25.5	25.6
COc1ccc(OC2CCN(S(=O)(=O)c3ccc(OC)cc3)CC2)cc1	-5.8	45.1	25.9	43.0*	8.4	0.6	42.0*
COCc1nnc(NC(=O)C2CC(=O)N(CCc3ccc(F)cc3)C2)s1 (centres undefined)	2.6	18.3	6.0	9.2	-14.5	1.1	nt
SMILES	SKKanGAS inh	tim23-1 inh	NALP3 yeast inh	tim10-1 inh	TIM10 inh	PfHsp90 yeast 2	tim10-1 confirm
Cc1cc(C)n(-c2nnc(NC34CC5CC(CC(C5)C3)C4)nn2)n1	-21.6	46.6	2.5	56.6*	28.6	-44.6	42.2*
OC(c1cccc(OCc2ccccc2)c1)c1nnc(-c2ccccc2)o1 (centres undefined)	16.8	17.2	-5.2	44.0*	16.4	-56.8	27.8
C#CCOc1ccc(Cl)cc1/C=N/O	-2.4	13.3	-14.7	12.9	-2.1	-10.7	nt
COc1ccccc1NC(=S)N(CCN1CCCCCC1)Cc1cccs1	-5.4	9.9	2.1	35.8	1.4	-8.0	nt
COc1ccccc1C(=O)N/C(=C\c1ccccc1)C(=O)NCc1ccco1	-9.8	22.6	-2.9	11.9	-8.3	-0.5	nt
OC(COC(c1ccc(Cl)cc1)c1ccc(Cl)cc1)CN1CCc2ccccc2C1 (centres undefined)	16.9	17.8	31.0	43.7*	30.9	-8.4	-3.2
Cc1ccc(-c2csc(N3CCN(CCCn4c(C(F)(F)F)nc5ccccc54)CC3)n2)cc1	16.4	3.7	0.4	22.5	10.0	-6.5	nt
O=C(COC(=O)c1ccc([N+](=O)[O-])o1)NCCc1ccccc1	nt	-7.9	15.5	-165.8	-156.9	-14.8	nt
COc1ccc(C(=O)CC(=O)C(=O)Nc2cc(OC)ccc2OC)cc1	0.7	19.2	16.8	-13.7	-11.9	9.1	nt
CCSc1ccc2c(c1)N(CCCN1CCN(C)CC1)c1ccccc1S2	nt	23.7	25.8	42.3*	16.9	12.9	31.4*
O=S(=O)(c1cccc(F)c1)N1CCc2sccc2C1c1ccc(OC(F)(F)F)cc1 (centres undefined)	7.0	6.1	7.4	1.5	-1.9	-11.2	nt
Cc1ccc(C(=O)CCC(=O)Nc2ccccc2C)c(C)c1	5.4	8.3	34.5	-7.8	-7.9	-10.6	nt
CCCNC(=O)c1ccc(Cl)cc1Cl	-3.4	5.1	4.4	97.3*	2.6	3.6	-2.1
CCN(CC(=O)NCc1ccc(Cl)cc1)C(=O)CSc1cc(C)ccc1C	-4.9	19.4	-3.2	8.5	-6.2	6.2	nt
Cc1cc(C(F)F)n2nc(C(=O)Nc3sc4c(c3C#N)CCC4)nc2n1	11.1	27.7	-7.5	42.1*	12.1	-9.1	35.0*
CCSc1c([N+](=O)[O-])c(=O)n(-c2ccccc2)c2ccccc12	-1.4	44.6	30.4	46.7*	39.6	-20.5	45.5*
Cc1ccc(-n2ncc3c2CC(C)(C)CC3NC(=O)c2ccccn2)cc1 (centres undefined)	2.4	49.2	8.7	53.4*	13.4	-9.7	12.3
COc1cccc(/C=C/C(=O)Nc2ccc3nc4n(c(=O)c3c2)CCCC4)c1OC	22.5	-2.7	-5.4	12.5	5.7	2.3	nt
O=C(c1ccc(CS(=O)Cc2cccc(Cl)c2)o1)N1CCN(C2CCCCC2)CC1 (centres undefined)	-4.2	-12.2	3.2	-5.3	-12.7	1.9	nt
CN(c1ccccc1)S(=O)(=O)c1ccc(C(=O)Nc2nnc(-c3ccco3)o2)cc1	15.7	17.3	21.4	18.6	15.4	5.4	nt
Cc1cc(C)n(-c2ccc(C(=O)NC3CCCCC3)cc2)n1	-1.5	2.7	3.5	22.8	26.1	9.7	nt

Screens from PubChem BioAssay.
